Target: Streptavidin (Streptomyces avidinii) (UniProt P22629)
Test: compounds binding control protein streptavidin – biophysical, small-molecule microarray, 635/667 nm fluorescence, artefact control for SMM compound annotation, primary screen (AID 1147);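 note: signal reflects streptavidin binding to arrayed compounds as a control protein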
Details: higher = more signal

Streptavidin (Streptomyces avidinii), sequence (P22629 whole entry, looked up): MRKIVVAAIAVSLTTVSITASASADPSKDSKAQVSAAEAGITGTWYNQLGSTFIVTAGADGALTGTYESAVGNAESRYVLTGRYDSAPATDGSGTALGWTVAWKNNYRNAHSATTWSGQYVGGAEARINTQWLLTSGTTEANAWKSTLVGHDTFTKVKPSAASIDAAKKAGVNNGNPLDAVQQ

SMILES	composite z-score
COc1ccc([C@H]2OC[C@@H]3CCC(=O)N32)cc1	0.711
O=C1O[C@@H](c2ccccc2)[C@@H](c2ccccc2)N2[C@@H](c3ccccc3OCCO)[C@]3(C(=O)Nc4ccccc43)[C@@H](C(=O)O)[C@H]12	1.38
CCOc1cc(C(O)C2C=CC3C(=O)N(c4ccccc4)C(=O)C3N2Nc2ccc(C(C)C)cc2)ccc1O (configuration not stated)	0.809
O=C1OCC=C[C@H]2OC34C=CCN(Cn5nnc6ccccc65)C(=O)[C@H]3N(CCCCCO)C(=O)[C@@H]4[C@@H]12 (some centres not stated)	-0.573
COC(=O)C(CC#Cc1ccc2c(c1)[C@]1(C(=O)N2)[C@H](c2ccc(O)cc2)N2[C@H](c3ccccc3)[C@H](c3ccccc3)OC(=O)[C@H]2[C@@H]1C(=O)N1CCN(c2ncccn2)CC1)C(=O)OC	0.709
CC[C@@H]1C=C(C(=O)O)[C@H](c2ccc(C)cc2)N1S(=O)(=O)c1ccc(C)cc1	0.583

System: not listed separately
Test: probe aInhba binding on compound microarray – biochemical, small-molecule microarray, 635/667 nm fluorescence, primary screen (AID 1148);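 note: score merges 667nm spot fluorescence with signal-to-noise for antibody binding to printed compounds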
Details: higher = more signal

SMILES	composite z-score
COCCOC(=O)N1C(=O)[C@@]2(c3ccccc31)[C@H](c1ccc(OCCO)cc1)N1[C@H](c3ccccc3)[C@H](c3ccccc3)OC(=O)[C@H]1[C@@H]2C(=O)N1CCc2cc(OC)c(OC)cc2C1	0.505
O=C(CS)NCCCCCNC(=O)[C@H]1C[C@H]2C(=O)NCC(=O)N2[C@H]1c1cccc(OCCO)c1	-0.217
CCCC[C@@H]1C[C@H]1[C@@H](NC(=O)c1cccnc1)c1ccc(Cl)cc1	-0.335
CCCCCCCCCCC(O)C1C=CC2C(=O)NC(=O)C2N1Nc1ccc(Cl)cc1Cl (configuration not stated)	-0.0131
O=C1O[C@H](c2ccccc2)[C@H](c2ccccc2)N2[C@H]1[C@@H](C(=O)N1CCN(c3ncccn3)CC1)[C@]1(C(=O)Nc3ccc(C#CC4=CCCCC4)cc31)[C@H]2c1ccccc1OCCO	0.772
CCCCC(O)C1C=CC2C(=O)N(C)C(=O)C2N1N1CCCCC1 (configuration not stated)	0.196
O=C1OCCC=C[C@H]2OC34C=CCN(c5ccc(Cl)cc5)C(=O)[C@H]3N(CCCO)C(=O)[C@@H]4C12 (some centres not stated)	-0.227
CO[C@H]1O[C@H](CO)[C@@H](OC(=O)Nc2cccc(F)c2)[C@H](OC(=O)Nc2ccccc2)[C@H]1OC(=O)Nc1ccccc1	0.226
C#CCOc1ccc(C[C@@H](C(=O)OC)N(CC#C)[C@@H](/C=C/C2CC2)[C@H](O)Cc2ccccc2)cc1	-0.183
CCCCCCc1nc(-c2ccc(-c3ccc(Cl)c(Cl)c3)o2)c(C)c2c1[Si](C(C)C)(C(C)C)OC2	-0.0933
COCCOC(=O)N1C(=O)[C@@]2(c3ccccc31)[C@H](C(=O)N1CCCCCCC1)[C@H]1C(=O)O[C@H](c3ccccc3)[C@H](c3ccccc3)N1[C@@H]2c1ccc(OCCO)cc1	2.4
COc1ccc([Si](C)(C)[C@H]2[C@H](CCO)O[C@@]3(C(=O)N(Cc4ccccc4)c4ccc(N5CCCCC5=O)cc43)[C@@H]2C)cc1	-0.118
COCCCNC(=O)[C@@]1(Sc2ccc(C)cc2)CC(=O)N(Cc2ccccc2Cl)[C@@H]1c1ccc(CO)cc1	-0.0331
CO[C@H]1O[C@H](CO)[C@@H](OC(=O)Nc2ccccc2)[C@@H]2OC(=O)[C@@H](Cc3ccc4ccccc4c3)C/C=C/C[C@H](Cc3ccc4ccccc4c3)C(=O)O[C@@H]12	-0.0494
[N-]=[N+]=Nc1ccccc1C[C@]1(C(=O)N2CCCCC2)COC(c2ccc(OCCCO)cc2)=N1	0.0108
C=C(C(=O)CC[C@H](OC(C)=O)c1ccccc1OCCO)C(C)C	-0.188
COCCOC(=O)N1C(=O)[C@@]2(c3cc(C#CCCO)ccc31)[C@H](c1ccc(OCCO)cc1)N1[C@H](c3ccccc3)[C@H](c3ccccc3)OC(=O)[C@H]1[C@@H]2C(N)=O	0.364
C=CCC(OC(C)=O)[C@@H]1[C@@H](N(Cc2ccc(-c3ccccc3)cc2)C(=O)Cc2ccc(F)cc2)c2cc(OCCCO)ccc2N1C(=O)c1ccc2ccccc2c1 (some centres not stated)	0.0464

SMILES	composite z-score
COC(=O)[C@@]1(Cc2ccccc2)[C@H]2c3cc(C(=O)N4CCCC4)n(Cc4ccc(O)c(OC)c4)c3C[C@H]2CN1C(=O)c1ccccc1	0.198
CCOC(=O)C1=CC[C@@H](c2ccc(C(F)(F)F)cc2)N(S(=O)(=O)c2ccc(C)cc2)[C@H]1c1ccccc1	0.316
O=C(CS)NCCCCCNC(=O)[C@@H]1C[C@@H]2C(=O)NCC(=O)N2[C@@H]1c1cccc(OCCO)c1	0.136
C=CCC(OC(C)=O)[C@@H]1[C@@H](N(Cc2ccc(-c3cccc(C(F)(F)F)c3)o2)C(=O)Cc2ccc(OC)cc2)c2cc(OCCCO)ccc2N1C(=O)c1ccc2ccccc2c1 (some centres not stated)	-0.128
CC=CC(O)C1C=CC2C(=O)N(C)C(=O)C2N1N(c1ccccc1)c1ccccc1 (configuration not stated)	0.0536
O=C1O[C@@H](c2ccccc2)[C@@H](c2ccccc2)N2[C@@H](c3ccc(OCCO)cc3)[C@]3(C(=O)Nc4ccc(C#CCCO)cc43)[C@@H](C(=O)NC[C@H](O)c3ccccc3)[C@H]12	0.288
CC[C@@H]1C=C(C(=O)O)[C@H](c2cccc3ccccc23)N1S(=O)(=O)c1ccc(C)cc1	-0.128
C[N+](C)(C)CCCCCCNC(=O)[C@H]1C[C@H]2C(=O)N[C@@H](Cc3ccccc3)C(=O)N2[C@H]1c1cccc(OCCO)c1	0.0176
CCOC(=O)C[C@H]1[C@H](OC(=O)c2ccc(C(=O)c3ccccc3)cc2)[C@@H](NC(=O)Cc2ccc(OC)cc2)c2cc(OCCCO)ccc2N1C(=O)c1ccc2ccccc2n1	0.158
CC(C)(C)OC(=O)CC[C@]1(C(=O)NCCN2CCOCC2)COC(c2ccc(OCCCO)cc2)=N1	0.0227
COc1ccc(C(=O)Nc2cccc(CN3C(=O)[C@]4(O[C@H](CCn5cc(CCO)nn5)[C@@H]([Si](C)(C)c5ccc(OC)cc5)[C@@H]4C)c4ccccc43)c2)cc1	-0.0963
COc1ccc(CCNC(=O)[C@@]2(c3ccc([N+](=O)[O-])cc3)CC(=O)N(CC34CC5CC(CC(C5)C3)C4)[C@@H]2c2ccc(CO)cc2I)cc1	-0.443
COc1ccc([C@H]2OC[C@@H]3CCC(=O)N32)cc1	0.114
O=C1O[C@@H](c2ccccc2)[C@@H](c2ccccc2)N2[C@@H](c3ccccc3OCCO)[C@]3(C(=O)Nc4ccccc43)[C@@H](C(=O)O)[C@H]12	-0.103
CCOc1cc(C(O)C2C=CC3C(=O)N(c4ccccc4)C(=O)C3N2Nc2ccc(C(C)C)cc2)ccc1O (configuration not stated)	-0.0375
O=C1OCC=C[C@H]2OC34C=CCN(Cn5nnc6ccccc65)C(=O)[C@H]3N(CCCCCO)C(=O)[C@@H]4[C@@H]12 (some centres not stated)	-0.348
COC(=O)C(CC#Cc1ccc2c(c1)[C@]1(C(=O)N2)[C@H](c2ccc(O)cc2)N2[C@H](c3ccccc3)[C@H](c3ccccc3)OC(=O)[C@H]2[C@@H]1C(=O)N1CCN(c2ncccn2)CC1)C(=O)OC	0.313
CC[C@@H]1C=C(C(=O)O)[C@H](c2ccc(C)cc2)N1S(=O)(=O)c1ccc(C)cc1	0.0516
